Source: PubChem BioAssay AID1159580 (chemical genetic matrix, 2015)
In all, about 5,500 compounds went through this assay and about 2,000 (36%) were called active. Not shown: some 18% with an inconclusive outcome. Rule as the data show it: active = normalized growth mostly below about 0.91 (no sharp cut-off); inconclusive = no clear call, values can overlap the other calls; inactive = mostly above about 0.92. The list shows a part of the results.

Experiment: chemical genetic growth profiling, strain panel (AID 1159580);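 also: tested at 20 µM; growth read once vehicle control cultures reached saturation at 30 °C; 1 = growth at the plate median or of vehicle wells; lower values mean less growth of the strain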
Conditions: growth OD

Measured: normalized growth

CCC(N)C(O)c1ccc(O)c(O)c1 (configuration not stated)
inactive: S. cerevisiae deletion strains, locus YJR075W, strain HOC1, hits give low values 1.01 | S. cerevisiae deletion strains, locus YKL009W, strain mrt4, hits give low values 0.996 | S. cerevisiae deletion strains, locus YKL068W, hits give low values 0.993 | S. cerevisiae deletion strains, locus YKL085W, strain MDH1 (second series), hits give low values 0.985 | S. cerevisiae deletion strains, locus YKL085W, strain MDH1, hits give low values 0.985 | S. cerevisiae deletion strains, locus YKL160W, strain elf1, hits give low values 0.999 | S. cerevisiae deletion strains, locus YKL190W, strain CNB1, hits give low values 1.01 | S. cerevisiae deletion strains, locus YKR001C, strain vps1, hits give low values 0.99 | S. cerevisiae deletion strains, locus YKR026C, strain gcn3, hits give low values 0.973 | S. cerevisiae deletion strains, locus YKR091W, strain srl3, hits give low values 0.993 | S. cerevisiae deletion strains, locus YLL001W, strain dnm1, hits give low values 1 | S. cerevisiae deletion strains, locus YLL026W, hits give low values 0.984 | S. cerevisiae deletion strains, locus YLL041C, strain sdh2, hits give low values 1 | S. cerevisiae deletion strains, locus YLR027C, strain aat2, hits give low values 0.988 | S. cerevisiae deletion strains, locus YLR039C, strain RIC1, hits give low values 1.06 | S. cerevisiae deletion strains, locus YLR058C, strain SHM2, hits give low values 1.02 | S. cerevisiae deletion strains, locus YLR102C, strain apc9, hits give low values 0.983 | S. cerevisiae deletion strains, locus YLR113W, strain HOG1, hits give low values 0.998 | S. cerevisiae deletion strains, locus YLR221C, strain rsa3, hits give low values 1 | S. cerevisiae deletion strains, locus YLR258W, strain gsy2, hits give low values 0.993 | S. cerevisiae deletion strains, locus YLR262C, strain YPT6 (second series), hits give low values 0.996 | S. cerevisiae deletion strains, locus YLR262C, strain YPT6, hits give low values 1.05 | S. cerevisiae deletion strains, locus YLR268W, strain sec22, hits give low values 0.928 | S. cerevisiae deletion strains, locus YLR320W, strain mms22, hits give low values 0.99 | S. cerevisiae deletion strains, locus YLR330W, strain CHS5, hits give low values 1.01 | S. cerevisiae deletion strains, locus YLR342W, strain FKS1 (second series), hits give low values 0.989 | S. cerevisiae deletion strains, locus YLR342W, strain FKS1, hits give low values 0.995 | S. cerevisiae deletion strains, locus YLR357W, strain rsc2, hits give low values 0.979 | S. cerevisiae deletion strains, locus YLR370C, strain arc18, hits give low values 0.989 | S. cerevisiae deletion strains, locus YLR371W, strain rom2, hits give low values 0.977 | S. cerevisiae deletion strains, locus YLR384C, strain iki3, hits give low values 0.997 | S. cerevisiae deletion strains, locus YLR418C, strain cdc73, hits give low values 1.01 | S. cerevisiae deletion strains, locus YML016C, strain PPZ1, hits give low values 1.01 | S. cerevisiae deletion strains, locus YML032C, strain rad52, hits give low values 0.972 | S. cerevisiae deletion strains, locus YML120C, strain ndi1, hits give low values 1.01 | S. cerevisiae deletion strains, locus YML124C, strain tub3, hits give low values 0.991 | S. cerevisiae deletion strains, locus YMR058W, strain fet3, hits give low values 0.987 | S. cerevisiae deletion strains, locus YMR078C, strain ctf18, hits give low values 0.977 | S. cerevisiae deletion strains, locus YMR125W, strain sto1, hits give low values 0.964 | S. cerevisiae deletion strains, locus YMR129W, hits give low values 1 | S. cerevisiae deletion strains, locus YMR205C, strain PFK2, hits give low values 0.97 | S. cerevisiae deletion strains, locus YMR223W, strain ubp8, hits give low values 1.02 | S. cerevisiae deletion strains, locus YMR231W, strain pep5, hits give low values 0.996 | S. cerevisiae deletion strains, locus YMR263W, strain SAP30, hits give low values 1.01 | S. cerevisiae deletion strains, locus YMR307W, strain GAS1, hits give low values 1.01 | S. cerevisiae deletion strains, locus YNL067W, strain RPL9B, hits give low values 0.993 | S. cerevisiae deletion strains, locus YNL071W, strain lat1, hits give low values 0.991 | S. cerevisiae deletion strains, locus YNL128W, strain TEP1, hits give low values 1.02 | S. cerevisiae deletion strains, locus YNL153C, strain GIM3, hits give low values 0.985 | S. cerevisiae deletion strains, locus YNL183C, strain NPR1, hits give low values 0.968 | S. cerevisiae deletion strains, locus YNL209W, strain ssb2, hits give low values 1 | S. cerevisiae deletion strains, locus YNL233W, strain BNI4, hits give low values 0.992 | S. cerevisiae deletion strains, locus YNL248C, strain rpa49, hits give low values 1.01 | S. cerevisiae deletion strains, locus YNL250W, strain rad50, hits give low values 0.988 | S. cerevisiae deletion strains, locus YNL271C, strain bni1, hits give low values 0.99 | S. cerevisiae deletion strains, locus YNL298W, strain CLA4, hits give low values 0.993 | S. cerevisiae deletion strains, locus YNL307C, strain MCK1, hits give low values 1 | S. cerevisiae deletion strains, locus YNL322C, strain KRE1 (second series), hits give low values 0.985 | S. cerevisiae deletion strains, locus YNL322C, strain KRE1, hits give low values 1.01 | S. cerevisiae deletion strains, locus YNR049C, strain mso1, hits give low values 0.995 | S. cerevisiae deletion strains, locus YNR052C, strain pop2, hits give low values 0.997 | S. cerevisiae deletion strains, locus YOL006C, strain TOP1, hits give low values 1.05 | S. cerevisiae deletion strains, locus YOL012C, strain htz1 0.91 | S. cerevisiae deletion strains, locus YOL147C, strain pex11, hits give low values 0.991 | S. cerevisiae deletion strains, locus YOR001W, strain rrp6, hits give low values 1 | S. cerevisiae deletion strains, locus YOR061W, strain CKA2, hits give low values 1.02 | S. cerevisiae deletion strains, locus YOR069W, strain VPS5, hits give low values 1.01 | S. cerevisiae deletion strains, locus YOR070C, strain gyp1, hits give low values 0.991 | S. cerevisiae deletion strains, locus YOR080W, strain dia2, hits give low values 0.986 | S. cerevisiae deletion strains, locus YOR083W, strain WHI5, hits give low values 1.01 | S. cerevisiae deletion strains, locus YOR106W, strain vam3, hits give low values 0.997 | S. cerevisiae deletion strains, locus YOR136W, strain idh2, hits give low values 0.989 | S. cerevisiae deletion strains, locus YOR144C, strain elg1, hits give low values 0.986 | S. cerevisiae deletion strains, locus YOR184W, strain ser1, hits give low values 1 | S. cerevisiae deletion strains, locus YOR231W, strain MKK1, hits give low values 1.02 | S. cerevisiae deletion strains, locus YOR265W, strain rbl2, hits give low values 0.99 | S. cerevisiae deletion strains, locus YOR270C, strain vph1, hits give low values 1.02 | S. cerevisiae deletion strains, locus YOR290C, strain snf2, hits give low values 0.987 | S. cerevisiae deletion strains, locus YOR316C, strain cot1, hits give low values 0.989 | S. cerevisiae deletion strains, locus YPL051W, strain arl3, hits give low values 0.983 | S. cerevisiae deletion strains, locus YPL055C, strain LGE1, hits give low values 1.03 | S. cerevisiae deletion strains, locus YPL078C, strain atp4, hits give low values 0.996 | S. cerevisiae deletion strains, locus YPL106C, strain sse1, hits give low values 0.94 | S. cerevisiae deletion strains, locus YPL240C, strain hsp82, hits give low values 1.01 | S. cerevisiae deletion strains, locus YPL241C, strain CIN2, hits give low values 1.01 | S. cerevisiae deletion strains, locus YPL256C, strain CLN2, hits give low values 1.01 | S. cerevisiae deletion strains, locus YPR119W, strain clb2, hits give low values 0.981 | S. cerevisiae deletion strains, locus YPR141C, strain kar3, hits give low values 0.984 | S. cerevisiae deletion strains, locus YPR163C, strain tif3, hits give low values 0.996 | S. cerevisiae deletion strains, locus YPR167C, strain met16, hits give low values 0.99 | S. cerevisiae deletion strains, strain wtn01, hits give low values 0.979 | S. cerevisiae strains, strain wild type, hits give low values 1.02
